According to PubChem BioAssay (Tox21):
Values joined by “and” are separate entries in the source; they are usually repeats but may differ in a detail not shown here. Identical values can stand only once. Inconclusive results are not listed. The source holds several records for some structures; these can differ, active in one and inactive in another. Active and inactive are the calls of the source. Unless noted, calls follow the shape of the dose curve; as a rule, active = well fitted curve in the direction sought with a large enough effect in the repeat runs; inconclusive = weak or mixed curves; inactive = no such curve, though single readings can be large; an effect the other way counts as inactive or inconclusive.

Assays:
[1] = qHTS assay to identify small molecule antagonists of the estrogen related receptor (ERR) signaling pathway from Tox21 library - cell viability counter screen (AID 1224834); also: nearly all actives have a fitted effect of over 30% in size; also: potency is read from the fitted curve at half-maximal effect
In short: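 Compounds in DMSO were pinned onto ERR cells that had been incubated for 6 h, and the plates were held at 37 C for 17.5 h. CellTiter-Fluor reagent was then added and fluorescence was measured after 30 min.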

[2] = qHTS assay to identify small molecule agonists of the constitutive androstane receptor (CAR) signaling pathway - cell viability counter screen (AID 1224836); also: nearly all actives have a fitted effect of over 45% in size; also: potency is read from the fitted curve at half-maximal effect
In short: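 Multiplexed viability check: HepG2-CYP2B6-hCAR cells, 15-point compound dosing, 0.75 uM PK11195 final, 23 h at 37 C, CellTiter-Fluor fluorescence.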

[3] = qHTS assay to identify small molecule antagonists of the constitutive androstane receptor (CAR) signaling pathway - cell viability counter screen (AID 1224837); also: nearly all actives have a fitted effect of over 45% in size
In short: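 Cells are seeded, rested 4 hr at 37 C/5% CO2, dosed with compound (15-point series) and 50 nM CITCO, incubated a further 23 hr, and then CellTiter-Fluor reagent is added before fluorescence is read. The line is HepG2 with stable hCAR and CYP2B6-2.2kb.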

[4] = target: Nuclear receptor subfamily 1 group I member 3 (Homo sapiens) (UniProt Q14994); assay: qHTS assay to identify small molecule antagonists of the constitutive androstane receptor (CAR) signaling pathway (AID 1224838);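 also: HepG2 cells stably expressing hCAR with CYP2B6 luciferase reporter stimulated by CITCO; nearly all actives have a fitted effect of over 40% in size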; also: potency is read from the fitted curve at half-maximal effect
In short: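 Luminescence from a CYP2B6-2.2kb promoter reporter in hCAR-expressing HepG2 cells reflects CAR signaling. Cells received compounds at 15 concentrations and 50 nM CITCO (final), then incubated 24 h at 37 C/5% CO2.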

[5] = target: Nuclear receptor subfamily 1 group I member 3 (Homo sapiens) (UniProt Q14994); assay: qHTS assay to identify small molecule agonists of the constitutive androstane receptor (CAR) signaling pathway (AID 1224839); also: nearly all actives have a fitted effect of over 15% in size; also: potency is read from the fitted curve at half-maximal effect;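 as to activation: HepG2 cells stably carrying human CAR and a CYP2B6 luciferase reporter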
In short: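 Using human hepatoma HepG2 cells engineered with hCAR and a CYP2B6-2.2kb reporter, 15-concentration compound series were incubated 24 h alongside PK11195 at 0.75 uM final, with luminescence quantified afterwards.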

[6] = qHTS assay to identify small molecule antagonists of the estrogen related receptor signaling pathway with the pleiotropic PPARgamma coactivator (PGC) from Tox21 10K library - cell viability counter screen (AID 1224840; active = well fitted cell-killing curve with a large enough effect in the repeat runs, not every such curve was filed as active; also: nearly all actives have a fitted effect of over 40% in size)
In short: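 Cell viability is measured by CellTiter-Fluor fluorescence in PGC/ERR cells that receive compounds after a 6-hour attachment period and are then incubated 17.5 hours at 37 C.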

[7] = qHTS assay to identify small molecule agonists of the estrogen related receptor signaling pathway with the pleiotropic PPARgamma coactivator (PGC) from Tox21 10K library (AID 1224842); also: nearly all actives have a fitted effect of over 15% in size
In short: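 PGC/ERR reporter cell line, 2,000 cells per well, incubated 6 h at 37 C before 23 nL compound in DMSO was added. After 18 h at 37 C, One-Glo luminescence read following 30 min at room temperature.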

[8] = target: Thyrotropin receptor (Homo sapiens) (UniProt P16473); assay: qHTS assay to identify small molecule agonists of the thyroid stimulating hormone receptor (TSHR) signaling pathway (AID 1224843; calls by dose curve; also: nearly all actives have a fitted effect of over 45% in size)
In short: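 HEK293/TSHR, 800 cells/well; cpd 30 min RT; add cAMP-d2 + anti-cAMP-cryptate, 1 h RT; fluorescence read on plate reader. 15-pt titration, n=3.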

[9] = qHTS assay to identify small molecule agonists of the hypoxia (HIF-1) signaling pathway - cell viability counter screen (AID 1224844; calls by dose curve; also: nearly all actives have a fitted effect of over 50% in size)
In short: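 Viability counter screen: HRE-bla ME-180 cells plated 5 hrs before compound addition, treated 17 hrs at 37C and 5% CO2, then CellTiter-Glo added after the FRET reporter read; luminescence after 30 min.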

[10] = qHTS assay to identify small molecule antagonists of the estrogen related receptor (ERR) signaling pathway from Tox21 library (AID 1224848); also: nearly all actives have a fitted effect of over 50% in size; also: potency is read from the fitted curve at half-maximal effect
In short: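 Compounds dissolved in DMSO are pin-transferred onto ERR reporter cells (2,000 per well) that have settled for 6 h at 37 C. Plates then incubate 18 h at 37 C before ONE-Glo luciferase reagent and a luminescence read 30 min later.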

[11] = qHTS assay to identify small molecule agonists of the estrogen related receptor (ERR) signaling pathway from Tox21 library (AID 1224849; calls by dose curve; also: nearly all actives have a fitted effect of over 15% in size); conditions: ERR reporter cell line, ONE-Glo luciferase, 18 h
In short: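 Quantitative HTS in agonist format: NTP ERR cell line, compounds transferred in DMSO after 6 h plating, 18 h incubation at 37 C, ONE-Glo luminescence endpoint.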

[12] = qHTS RealTime-Glo MT Cell Viability Assay in HepG2 cells - 24 hour (AID 1224867); also: nearly all actives have a fitted effect of over 50% in size; also: potency is read from the fitted curve at half-maximal effect
In short: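 HepG2 cells (600/well) were dispensed with RealTime-Glo reagents, incubated 5 h at 37 °C, then treated with compounds in DMSO for up to 40 h. Nonlytic NanoLuc luminescence reflecting viable cells was read at each stated time point.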

[13] = qHTS RealTime-Glo MT Cell Viability Assay in HEK293 cells - 32 hour (AID 1224868); also: top concentration of the series differs between compounds; nearly all actives have a fitted effect of over 50% in size
In short: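 HEK293 cells seeded with NanoLuc/prosubstrate reagent, rested 5 h at 37 C, then dosed and kept at 37 C up to 40 h. Nonlytic real-time luminescence from viable cells read at 0, 8, 16, 24, 32 and 40 h.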

[14] = A CellTox Green Cytotoxicity Assay to monitor cytotoxicity in HEK293 cells - 0 hour (AID 1224869); also: nearly all actives have a fitted effect of over 50% in size
In short: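 Dead-cell fluorescence measured kinetically: asymmetric cyanine dye, HEK293, 600 cells/well, 5 h settle, 23 nL cpd/DMSO, 37 C, reads 0–40 h every 8 h.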

[15] = qHTS RealTime-Glo MT Cell Viability Assay in HepG2 cells - 40 hour (AID 1224870); also: nearly all actives have a fitted effect of over 50% in size; also: potency is read from the fitted curve at half-maximal effect
In short: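 HepG2 cells (600/well) mixed with RealTime-Glo MT reagent, settled 5 h at 37 C/5% CO2 before compound addition. Nonlytic NanoLuc luminescence from viable-cell prosubstrate reduction read repeatedly during 40 h treatment at 37 C.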

[16] = target: Luciferin 4-monooxygenase (Photinus pyralis) (UniProt P08659); assay: qHTS assay to identify small molecule inhibitors of firefly luciferase (AID 1224835); also: nearly all actives have a fitted effect of over 25% in size; also: potency is read from the fitted curve at half-maximal effect
In short: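 Biochemical qHTS: compounds run as interplate titrations against purified firefly enzyme, with D-luciferin and ATP each at its KM concentration. Light output recorded by CCD imaging.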

[17] = qHTS assay to identify small molecule agonists of H2AX (AID 1224845; active = well fitted activation curve with a large enough effect in the signal ratio in the repeat runs, not every such curve was filed as active; the % refers to the signal ratio; also: potency is read from the fitted curve at half-maximal effect)
In short: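 Wild-type CHO-K1 cells, plated overnight, exposed 3hr at 37C to 15 concentrations (0.76% DMSO final). Lysed, then HTRF anti-pH2AX (S139) cryptate and anti-H2AX-d2 antibodies, 24 hr room temperature; 665/620 nm emission read.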

[18] = qHTS assay to identify small molecule agonists of H2AX - cell viability counter screen (AID 1224847; calls by dose curve; also: nearly all actives have a fitted effect of over 30% in size; also: potency is read from the fitted curve at half-maximal effect; as to activity change, negative = cytotoxicity: top concentration of the series differs between compounds)
In short: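 After overnight plating of 1000 CHO-K1 cells per well, a 15-concentration compound series was applied for 3 hr at 37C. Luminescence from CellTiter-Glo, read following 30 min at room temperature, reflected cell viability.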

[19] = qHTS assay to identify small molecule antagonists of the estrogen related receptor signaling pathway with the pleiotropic PPARgamma coactivator (PGC) from Tox21 10K library (AID 1224841; call rule not given here; also: potency is read from the fitted curve at half-maximal effect)
In short: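 Cells stably carrying the PGC/ERR reporter, seeded at 2,000 per well, received pin-transferred compounds 6 h post-plating. Exposure lasted 18 h at 37 C. Signal: One-Glo luminescence.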

[20] = qHTS assay to identify small molecule agonists of the hypoxia (HIF-1) signaling pathway (AID 1224846; active = well fitted activation curve with a large enough effect in the signal ratio in the repeat runs, not every such curve was filed as active; the % refers to the signal ratio)
In short: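 Agonist mode reporter screen. ME-180 cells stably expressing bla under HRE control received test compounds in DMSO for 17 hrs (37C, 5% CO2), and beta-lactamase activity was then detected with the CCF4-AM FRET substrate.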
% is scaled to controls: 0 for no effect and ±100 for the full control effect.

Thyrotropin receptor (Homo sapiens), sequence (P16473 whole entry, looked up): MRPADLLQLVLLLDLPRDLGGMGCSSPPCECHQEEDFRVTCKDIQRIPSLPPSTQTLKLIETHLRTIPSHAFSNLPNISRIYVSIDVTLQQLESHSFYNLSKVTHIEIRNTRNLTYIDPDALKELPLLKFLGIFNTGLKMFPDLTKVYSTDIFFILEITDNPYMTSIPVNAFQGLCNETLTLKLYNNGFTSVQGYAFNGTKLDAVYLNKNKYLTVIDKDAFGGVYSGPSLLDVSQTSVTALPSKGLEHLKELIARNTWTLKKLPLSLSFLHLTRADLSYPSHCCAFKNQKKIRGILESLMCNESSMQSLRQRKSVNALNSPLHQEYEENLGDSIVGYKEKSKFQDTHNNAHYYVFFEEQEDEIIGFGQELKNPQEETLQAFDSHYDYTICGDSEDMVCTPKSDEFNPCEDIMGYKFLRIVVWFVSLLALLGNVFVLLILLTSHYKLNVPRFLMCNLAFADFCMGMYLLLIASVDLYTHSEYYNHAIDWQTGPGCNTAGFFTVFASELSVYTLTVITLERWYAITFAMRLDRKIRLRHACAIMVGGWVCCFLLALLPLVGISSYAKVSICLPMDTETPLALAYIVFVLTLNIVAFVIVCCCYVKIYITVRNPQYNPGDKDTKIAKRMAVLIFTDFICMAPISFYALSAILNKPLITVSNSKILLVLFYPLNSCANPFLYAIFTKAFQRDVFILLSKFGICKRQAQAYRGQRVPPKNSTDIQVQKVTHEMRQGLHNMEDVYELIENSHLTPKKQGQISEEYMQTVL
Luciferin 4-monooxygenase (Photinus pyralis), sequence (P08659 whole entry, looked up): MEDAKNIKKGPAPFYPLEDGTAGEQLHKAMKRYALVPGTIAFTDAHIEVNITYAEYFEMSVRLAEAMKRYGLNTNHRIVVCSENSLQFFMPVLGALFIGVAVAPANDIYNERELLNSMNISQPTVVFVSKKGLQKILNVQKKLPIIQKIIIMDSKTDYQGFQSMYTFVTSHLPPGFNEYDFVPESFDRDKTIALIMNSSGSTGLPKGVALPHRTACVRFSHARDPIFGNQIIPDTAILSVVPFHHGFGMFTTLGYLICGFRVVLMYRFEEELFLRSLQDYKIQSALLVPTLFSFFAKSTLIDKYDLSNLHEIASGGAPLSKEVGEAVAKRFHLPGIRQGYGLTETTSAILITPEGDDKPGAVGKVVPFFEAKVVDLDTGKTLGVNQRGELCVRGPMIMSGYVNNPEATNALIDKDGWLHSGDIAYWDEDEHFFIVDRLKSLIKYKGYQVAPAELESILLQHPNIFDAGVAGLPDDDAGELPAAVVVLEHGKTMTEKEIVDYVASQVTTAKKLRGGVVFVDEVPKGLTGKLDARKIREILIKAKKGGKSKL
Nuclear receptor subfamily 1 group I member 3 (Homo sapiens), sequence (Q14994 whole entry, looked up): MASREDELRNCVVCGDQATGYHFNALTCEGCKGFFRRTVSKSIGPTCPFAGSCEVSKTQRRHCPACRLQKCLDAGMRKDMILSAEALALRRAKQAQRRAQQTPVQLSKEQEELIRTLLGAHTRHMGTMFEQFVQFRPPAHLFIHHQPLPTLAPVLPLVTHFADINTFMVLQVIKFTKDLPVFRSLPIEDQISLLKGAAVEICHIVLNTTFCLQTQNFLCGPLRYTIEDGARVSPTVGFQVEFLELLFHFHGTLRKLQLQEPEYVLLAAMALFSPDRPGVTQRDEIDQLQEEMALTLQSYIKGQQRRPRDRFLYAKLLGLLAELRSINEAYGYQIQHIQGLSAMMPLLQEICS

CCn1c2ccccc2c2cc(N)ccc21
inactive: Potency [1] | Potency [2] | Potency [3] | Potency [4] | Potency [6] | Potency [7] | Potency [8] | Potency [9] | activity change, positive = activation ([11]; at 92.4 µM (top of the series)) -48% and -30.3% and -32.3% | Potency [12] | Potency [13] | Potency [14] | Potency [15]
active: Potency [5] 10.8 µM and 15.4 µM and 30.6 µM | Potency [10] 34 µM

Clc1ccc2c(c1)C(N1CCNCC1)=Nc1ccccc1O2
active: Potency [15] 54.9 µM
inactive: Potency [1] | Potency [16] | Potency [6] | Potency [8] | Potency [9] | Potency [17] | Potency [18] | Potency [14]

COc1ccc(CCN(C)CCCC(C#N)(c2ccc(OC)c(OC)c2)C(C)C)cc1OC (stereo not drawn)
active: Potency [1] 54.4 µM | Potency [2] 48.5 µM
inactive: Potency [6] | Potency [18] | Potency [14]

CC1=CC(=O)c2ccccc2C1=O
61.1 µM (active) and inactive: Potency [1]
active: Potency [4] 30.6 µM | Potency [19] 30.6 µM | Potency [17] 40.1 µM | Potency [18] 40.1 µM | Potency [10] 43.3 µM | Potency [12] 43.6 µM | Potency [15] 49 µM
inactive: Potency [16] | Potency [5] | Potency [6] | Potency [7] | activity change, positive = activation ([11]; at 42.5 µM (top of the series)) -26.5% | activity change, positive = activation ([11]; at 92.4 µM (top of the series)) -78.8% | Potency [14]

NC(Cc1ccc(Cl)cc1)C(=O)O (stereo not drawn)
inactive: activity change, negative = inhibition [16] 3.14% [at 0.435 µM] | viability change, negative = cytotoxic [2] 1.54% [at 0.349 µM] | activity change, negative = cytotoxicity [3] 6.69% [at 0.349 µM] | activity, negative = inhibition [4] -14.1% [at 0.349 µM] | activation [5] 0.949% [at 0.349 µM] | viability change, negative = cytotoxic [6] -10% [at 0.349 µM] | activity, negative = inhibition [19] 0.39% [at 0.349 µM] | activation [7] 0.108% [at 0.349 µM] | activation [8] -0.308% [at 0.349 µM] | activity change, negative = cytotoxicity [9] 0.588% [at 0.29 µM] | activation (H2AX phosphorylation) [17] -0.212% [at 0.582 µM] | activity change, negative = cytotoxicity [18] -0.321% [at 0.582 µM] | activity, negative = inhibition [10] -15% [at 0.349 µM] | activity change, positive = activation ([11]; at 0.349 µM (top of the series)) -8.03% | activity change, negative = cytotoxicity [12] 0.0518% [at 0.29 µM] | activity change, negative = cytotoxic [13] 11.7% [at 0.29 µM] | cytotoxicity [14] -2.12% [at 0.29 µM] | activity change, negative = cytotoxic [15] 0.881% [at 0.29 µM]

[Cl][In]([Cl])[Cl]
inactive: Potency [1] | Potency [3] | Potency [4] | Potency [5] | Potency [6] | Potency [9] | Potency [17] | Potency [20] | Potency [18] | activity change, positive = activation ([11]; at 92.4 µM (top of the series)) -22.9% and -30% | Potency [14] | Potency [15]
active: Potency [16] 36.6 µM and 39.9 µM | Potency [10] 34.4 µM

C=C(C)C1CC=C(C)C(OC(C)=O)C1 (stereo not drawn)
inactive: Potency [1] | Potency [16] | Potency [3] | Potency [6] | Potency [19] | Potency [7] | Potency [8] | Potency [9] | Potency [17] | Potency [20] | Potency [18] | Potency [10] | activity change, positive = activation ([11]; at 92.4 µM (top of the series)) 2.18% and 0.969% | Potency [12] | Potency [13] | Potency [14] | Potency [15]
